High-throughput results deposited in PubChem BioAssay by Broad Institute.
STK33 inh = blocks human STK33 kinase activity; ADP-Glo luminescence, MBP substrate; AID 2322; actives 0.44% (n = 27,000); Q9BYT3; inhibition, % at 12.5 µM; in the data active = inhibition above about 20%
Target sequence (Q9BYT3 whole entry, looked up): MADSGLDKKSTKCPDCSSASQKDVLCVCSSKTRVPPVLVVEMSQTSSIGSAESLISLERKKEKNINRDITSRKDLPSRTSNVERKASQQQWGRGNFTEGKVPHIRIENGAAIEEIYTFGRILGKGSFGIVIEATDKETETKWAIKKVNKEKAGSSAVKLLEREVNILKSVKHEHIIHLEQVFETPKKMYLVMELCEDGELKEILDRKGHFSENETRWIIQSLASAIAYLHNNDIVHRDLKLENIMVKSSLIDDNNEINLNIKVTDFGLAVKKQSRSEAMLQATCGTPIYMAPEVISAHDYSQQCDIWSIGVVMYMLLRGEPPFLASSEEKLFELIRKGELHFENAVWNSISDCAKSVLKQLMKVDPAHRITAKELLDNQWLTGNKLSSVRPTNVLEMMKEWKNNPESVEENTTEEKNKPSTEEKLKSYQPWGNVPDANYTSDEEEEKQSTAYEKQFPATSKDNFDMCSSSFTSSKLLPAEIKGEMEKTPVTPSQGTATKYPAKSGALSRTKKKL
ID4 SMM = ID4 (human) binding. calls only. small molecule microarray, Flag-ID4 binding, fluorescence F/B. P47928. actives 1.2% (n = 31,000); call rule not given here;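 also: a binder raises fluorescence above local background on the spot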
Target sequence (P47928 whole entry, looked up): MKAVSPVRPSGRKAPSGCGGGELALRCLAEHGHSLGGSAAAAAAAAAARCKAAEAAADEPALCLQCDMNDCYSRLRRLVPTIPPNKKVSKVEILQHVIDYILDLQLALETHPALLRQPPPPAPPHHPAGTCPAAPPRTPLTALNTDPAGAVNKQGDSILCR
Each line names hits and unclear results; the compound was inactive in the other large screens. The list is not random: actives were taken first. Their share in the collection is about 1.3%.

COc1ccc(NC(=O)COc2ccc(Cl)c(C)c2)c([N+](=O)[O-])c1	none
O=C(COc1ccc2ccccc2c1)Nc1ccc(O)cc1C(=O)O	none
CNC[C@@H]1OCCCC[C@H](C)Oc2ccc(NC(=O)Nc3ccc4c(c3)OCO4)cc2C(=O)N([C@@H](C)CO)C[C@@H]1C	ID4 SMM active (no result: STK33 inh)
CC(=O)Nc1ccc(C(=O)Nc2ccc(OCC(=O)O)cc2)cc1	none
Cc1noc(C)c1NC(=O)N(C)C[C@@H]1OCCCC[C@@H](C)Oc2ccc(NS(=O)(=O)c3cccs3)cc2C(=O)N([C@@H](C)CO)C[C@H]1C	none (no result: STK33 inh)
CNC[C@H]1Oc2ccc(NS(=O)(=O)c3cccs3)cc2CC(=O)N([C@H](C)CO)C[C@H]1C	none
CC(O)c1cc(-c2ccc(Cl)cc2Cl)no1 (stereo not drawn)	none (no result: STK33 inh)
CNC[C@@H]1Oc2ccc(NC(=O)Nc3ccc4c(c3)OCO4)cc2C(=O)N([C@@H](C)CO)C[C@H]1C	ID4 SMM active (no result: STK33 inh)
O=C(NC(Cc1ccc(F)cc1)C(=O)O)c1ccccc1 (stereo not drawn)	none
Cc1cccc(NC(=O)CSc2nc(-c3ccccc3)c(-c3ccccc3)[nH]2)c1C	none
COc1c(O)c2c(=O)cc3c4c5c(cc(=O)c6c(O)c(OC)c(CC(C)O)c(c(c1CC(C)O)c24)c65)OCO3 (stereo not drawn)	none (no result: STK33 inh)
Cc1noc(C)c1NC(=O)N(C)C[C@H]1OCCCC[C@@H](C)Oc2ccc(NS(=O)(=O)c3c(C)noc3C)cc2C(=O)N([C@H](C)CO)C[C@@H]1C	none (no result: ID4 SMM)
Cc1noc(C)c1NC(=O)N(C)C[C@@H]1OCCCC[C@@H](C)Oc2ccc(NS(=O)(=O)c3cccs3)cc2C(=O)N([C@H](C)CO)C[C@H]1C	ID4 SMM active (no result: STK33 inh)
O=C(NCc1nc2ccccc2[nH]1)C1=C[C@H](C2CC2)C[C@H](OCc2ccc(CO)cc2)O1	ID4 SMM active (no result: STK33 inh)
O=C(Nc1ccc(S(=O)(=O)Nc2nccs2)cc1)C1c2ccccc2Oc2ccccc21	none
C=CCOC(=O)[C@H]1[C@@H]2C(=O)O[C@@H](c3ccccc3)[C@@H](c3ccccc3)N2[C@@H](c2ccc(OCCOC(=O)[C@H]3C[C@H]4C(=O)N5CCC[C@H]5C(=O)N4[C@H]3c3ccc(O)cc3)cc2)[C@]12C(=O)Nc1ccccc12	none (no result: STK33 inh)
O=c1c(C(F)(F)F)cccn1CCc1nc(-c2ccccc2)cs1	none (no result: ID4 SMM)
O=C(O)CCSc1nc(-c2ccccc2)c(-c2ccccc2)[nH]1	ID4 SMM active
CN(C)C(=O)[C@]1(CCS(=O)(=O)c2ccccc2)N=C(c2ccc(OCCCO)cc2)O[C@@H]1c1ccccc1	ID4 SMM active
O=C(Nc1ccccc1)Nc1ccc(Cl)cc1SCc1ccccc1	none (no result: ID4 SMM)
O=S(=O)(N[C@@H]1CCN(Cc2ccc(OCCO)cc2)C1)c1cc(Cl)ccc1Cl	none (no result: ID4 SMM)
COc1cc2ncnc(Nc3cccc(O)c3)c2cc1OC	STK33 inh 43 (no result: ID4 SMM)
CC(=O)NC1=NC(=O)/C(=C\c2cccs2)N1C	none (no result: ID4 SMM)
CN(C)CCCCNC(=O)[C@@H]1C[C@@H]2C(=O)NCC(=O)N2[C@@H]1c1ccc(O)cc1	none
CN1c2ccccc2Oc2nnc(N3CCN(c4ccccc4)CC3)cc21	none (no result: STK33 inh)
NC(=O)c1ccccc1C(=O)c1ccccc1	none (no result: ID4 SMM)
COc1cc2ncnc(Nc3cccc(Br)c3)c2cc1OC	none (no result: ID4 SMM)
C[C@H](CO)N1C[C@H](C)[C@@H](CN(C)S(=O)(=O)c2cccs2)OCCCC[C@H](C)Oc2ccc(NS(C)(=O)=O)cc2C1=O	ID4 SMM active (no result: STK33 inh)
Cc1[nH]c2ccccc2c1C(=O)CSc1ncn[nH]1	none
CCOC(=O)c1c(NC(=O)c2cc(-c3cccnc3)nc3c(C)cc(C)cc23)sc(C(C)=O)c1C	none
Cc1noc(C)c1S(=O)(=O)N(C)C[C@H]1Oc2ccc(NC(=O)CCCN(C)C)cc2C(=O)N([C@H](C)CO)C[C@@H]1C	ID4 SMM active (no result: STK33 inh)
O=C1C(c2c(O)[nH]c3ccccc23)=Nc2ccccc21	STK33 inh 25
O=C(NCc1ccccn1)c1cnn2c1NC(c1cccs1)CC2C(F)(F)F (stereo not drawn)	none
CNC[C@@H]1Oc2ncc(-c3ccc(C#N)cc3)cc2C(=O)N([C@H](C)CO)C[C@@H]1C	ID4 SMM active (no result: STK33 inh)
CNC[C@@H]1OCCCC[C@@H](C)Oc2ccc(NS(=O)(=O)c3cn(C)cn3)cc2C(=O)N([C@@H](C)CO)C[C@@H]1C	none (no result: STK33 inh)
Cc1ccc(-c2nc3ccccc3s2)cc1NC(=O)COc1ccc(Br)cc1	none
O=C(CCNc1ccc(Cl)c(C(F)(F)F)c1)c1ccccc1	none (no result: STK33 inh)
CC1Cc2ccc3c(c2C(O)C1)C(=O)c1cccc(O)c1C3O (stereo not drawn)	none
O=C(O)COc1ccc(NC(=O)c2ccc(NC(=O)c3ccco3)cc2)cc1	ID4 SMM active
CC(CNC(=O)c1ccco1)NC(=O)c1ccco1 (stereo not drawn)	ID4 SMM active
Cc1cc(C)c(S(=O)(=O)NCC(=O)Nc2ccc(I)cc2)c(C)c1	none
Cc1onc(-c2ccccc2)c1C(=O)NC1C(=O)N2[C@@H]1SC(C)(C)[C@@H]2C(=O)O (stereo partly drawn)	none (no result: ID4 SMM)
NC(=O)c1cc(-c2ccccc2)sc1NC(=O)Cn1cnc2scc(-c3ccccc3)c2c1=O	none
CNC[C@@H]1Oc2ncc(-c3ccc(OC)cc3)cc2C(=O)N([C@H](C)CO)C[C@H]1C	ID4 SMM active (no result: STK33 inh)
O=C(NCCNC(=O)c1ccco1)c1ccco1	none
O=C(O)c1ccccc1Sc1ccccc1S(=O)(=O)NC12CC3CC(CC(C3)C1)C2	none (no result: ID4 SMM)
CCOC(=O)c1nn(-c2ccc(OC)cc2)c(C(=O)OCC)c1NC(=O)C1CCCCC1	none (no result: ID4 SMM)
Cc1noc(C)c1S(=O)(=O)N(C)C[C@@H]1OCCCC[C@@H](C)Oc2ccc(NC(=O)CCCN(C)C)cc2C(=O)N([C@H](C)CO)C[C@@H]1C	none (no result: STK33 inh)
O=c1cc(CSc2ccc(Cl)cc2)c2ccc(O)cc2o1	none (no result: ID4 SMM)
C[N+](C)(C)CCCC[C@@H]1NC(=O)[C@H]2C[C@@H](C(=O)NCCCCCCN)[C@@H](c3ccc(O)cc3)N2C1=O	none (no result: ID4 SMM)
CC(C)=CCc1cc2c(c(CC=C(C)C)c1O)O[C@H](c1ccc(O)cc1)[C@@H](O)C2=O	none (no result: ID4 SMM)
C[C@@H]1CN([C@@H](C)CO)C(=O)c2cc(C#Cc3ccncc3)cnc2O[C@H]1CN(C)C(=O)CN(C)C	ID4 SMM active (no result: STK33 inh)
Cc1noc(C)c1NC(=O)N(C)C[C@@H]1OCCCC[C@@H](C)Oc2ccc(NS(=O)(=O)c3cn(C)cn3)cc2C(=O)N([C@H](C)CO)C[C@H]1C	ID4 SMM active (no result: STK33 inh)
CNC[C@@H]1Oc2c(NC(=O)c3cnccn3)cccc2C(=O)N([C@@H](C)CO)C[C@@H]1C	ID4 SMM active (no result: STK33 inh)
NCCCCCCNC(=O)[C@@H]1C[C@@H]2C(=O)NCC(=O)N2[C@@H]1c1ccc(O)cc1	ID4 SMM active (no result: STK33 inh)
O=C1Cc2c([nH]c3ccc(Br)cc23)-c2ccccc2N1	none (no result: ID4 SMM)
CNC[C@H]1Oc2ccc(NC(=O)Nc3ccc4c(c3)OCO4)cc2CC(=O)N([C@@H](C)CO)C[C@@H]1C	ID4 SMM active
COc1ccc(-c2csc3ncn(CC(=O)Nc4sc5c(c4C#N)CCC5)c(=O)c23)cc1OC	ID4 SMM active
C[C@H](CCC(=O)O)[C@H]1CCC2C3C(=O)CC4CC(=O)CC[C@]4(C)C3CC(=O)[C@@]21C (stereo partly drawn)	ID4 SMM active
CNC[C@@H]1Oc2ccc(NS(=O)(=O)c3ccccc3)cc2C(=O)N([C@@H](C)CO)C[C@H]1C	ID4 SMM active
COc1ccc(S(=O)(=O)N[C@H]2CCN(Cc3cccc(OCCO)c3)C2)cc1	none (no result: ID4 SMM)
Cc1noc(C)c1NC(=O)N(C)C[C@H]1OCCCC[C@@H](C)Oc2ccc(NS(C)(=O)=O)cc2C(=O)N([C@@H](C)CO)C[C@H]1C	none (no result: STK33 inh)
CCc1cccc(C)c1NC(=O)CSc1nnc(-c2ccc(OC)cc2)n1C	none
